MbtI inh: blocks the Mycobacterium tuberculosis siderophore enzyme MbtI. P9WFX0. purified MbtI enzyme, fluorescence intensity read-out. inhibition, % (concentration not given with the values). 0.89% of 100,000 active; in the data active means inhibition mostly above about 56%, no sharp cut-off; inactive means mostly below about 77%
Mtb MenB inh: Mtb MenB enzyme inhibition | MenB enzyme assay, absorbance read-out | inhibition, % (test concentration not listed) | 0.43% of 100,000 active | AID 540299; in the data active means inhibition above about 21%, passing the limit was not always enough
Polio RdRp inh: poliovirus RNA polymerase inhibition | AID 588519 | 0.66% of 150,000 active | poliovirus polymerase elongation, fluorescence polarization; hits give low values | % elongation, % (compound at 16.7 µg/mL); in the data active means % elongation below about 90%
Target sequence (P03300 1749-2209 limits assumed): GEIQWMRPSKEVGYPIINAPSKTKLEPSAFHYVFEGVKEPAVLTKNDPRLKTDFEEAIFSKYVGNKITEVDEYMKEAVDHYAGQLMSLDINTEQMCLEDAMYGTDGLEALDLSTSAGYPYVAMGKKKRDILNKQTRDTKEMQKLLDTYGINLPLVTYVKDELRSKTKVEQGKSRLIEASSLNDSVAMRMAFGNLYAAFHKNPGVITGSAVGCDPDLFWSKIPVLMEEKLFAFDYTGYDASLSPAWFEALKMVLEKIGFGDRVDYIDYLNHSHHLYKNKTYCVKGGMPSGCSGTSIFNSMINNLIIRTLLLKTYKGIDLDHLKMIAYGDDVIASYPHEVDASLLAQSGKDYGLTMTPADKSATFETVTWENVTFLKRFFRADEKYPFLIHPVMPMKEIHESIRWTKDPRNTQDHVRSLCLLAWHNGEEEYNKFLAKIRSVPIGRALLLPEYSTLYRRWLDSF
The depositor's hits bear a star; i = inactive; / = not tested or not shown. Rows were chosen to be rich in hits. Some 1.4% of all compounds tested hit in one or more screens of this group.

SMILES	MbtI inh	Mtb MenB inh	Polio RdRp inh
COc1ccc(C(=O)NN=C2CCCC2)cc1	5.5	1.9	103.0
Cc1ccc(NC(=O)c2cc(C(C)C)[nH]n2)cc1	-0.6	-15.4	103.0
O=C(NCc1cccs1)c1csc(C2COc3ccccc3O2)n1 (configuration not stated)	67.4	-21.5	98.0
Cc1nn(C)c(C)c1Nc1cnn(-c2ccccc2)c(=O)c1Cl	15.8	-8.2	101.0
CCOc1ccc([C@@H]2[C@H](C(=O)O)c3ccccc3C(=O)N2Cc2ccccc2)c(O)c1	2.6	9.3	69.0*
O=C1OC(c2cccs2)=N/C1=C\c1cccc(F)c1	95.1	/	88.0*
Cn1cccc1/C=C/C(=O)Nc1ccc2c(c1)CCC2	3.0	-15.7	105.0
CCOC(=O)CCc1c(CC(=O)OCC)c[nH]c1/C=N/O	-9.1	-20.6	50.0*
O=C(NC1CC1)C1CCN(c2nc3cccnc3s2)CC1	87.6	-14.4	100.0
O=C(NN=C1C2CC3CC(C2)CC1C3)c1ccncc1	5.2	3.8	100.0
CC(=O)N(Cc1cccc(Br)c1)c1ccc2oc(-c3ccc(C)cc3)nc2c1	i	-29.8	101.0
CC(C)C(c1nnnn1Cc1ccccc1)N1CCN(c2ccccc2)CC1 (configuration not stated)	-0.6	32.1*	98.0
COc1ccc(/C=C2/SC(=S)N(CCC(=O)O)C2=O)cc1	/	-299.7	105.0
CCOC(=O)c1c(NC(=O)CSc2nnc3sc4ccccc4n23)sc(C(=O)N(CC)CC)c1C	17.9	-14.8	104.0
O=c1oc2ccccc2c(Cl)c1CN1CCCC1	52.3	-4.6	104.0
CN1CCSc2ccc(C(=O)NCc3ccc4c(c3)OCO4)cc21	118.0	-8.3	101.0
CCCOc1ccc(C(=O)CCN(C)C)cc1	59.0*	-57.2	97.0
O=C(Cn1c(C(=O)NCC2CCCO2)cc2sccc21)c1ccccc1 (configuration not stated)	3.4	8.3	100.0
O=C(CC(=O)Nc1ccccc1)Nc1ccccc1	-1.9	/	/
CC(C)OCC(O)CN (configuration not stated)	-1.4	32.2*	102.0
O=C(CN1CCN(c2ccccc2)CC1)N1c2ccccc2CCc2ccccc21	-5.3	-6.3	106.0
Cc1cc(CN2CCN(c3cccc(C)c3C)CC2)cs1	/	/	109.0
Cc1cc2occ(CC(=O)Oc3ccc(-c4nnco4)cc3)c2cc1C(C)C	-0.2	-20.9	98.0
CCCCN1C(=O)C(O)(CC(=O)c2ccc3c(c2)OCCO3)c2ccccc21 (configuration not stated)	-2.0	7.1	100.0
CCC(C)Sc1n[nH]c(=S)s1 (configuration not stated)	99.0*	6.0	101.0
SMILES	MbtI inh	Mtb MenB inh	Polio RdRp inh
O=C(CNc1ccccc1N1CCCCC1)Nc1ccc(F)cc1Cl	-4.5	-15.4	106.0
N/C(=N\O)c1ccncc1	-7.8	-16.9	102.0
Fc1cccc(Nc2nnc(SCCN3CCCCC3)s2)c1	15.3	-12.2	99.0
Cn1ccc(NC(=O)Nc2ccccc2)n1	-2.2	-0.6	108.0
COC(=O)c1c(-c2cccs2)csc1NC(=O)COc1c(C)ccc(C)c1C	/	/	62.0*
CC(=O)N1/C(=C/c2ccc(N(C)C)cc2)C(=O)c2ccccc21	-4.0	-61.0	102.0
Cc1ccc(-c2nc(SC3CC(=O)N(c4ccccc4)C3=O)n[nH]2)cc1 (configuration not stated)	40.3	-1.1	104.0
Cc1c(C(=O)OCC(=O)NC2(C#N)CCCCC2)sc2nc3n(c(=O)c12)CCC3	-77.0	-14.4	111.0
CC(=O)OC1=CN(Cc2ccccc2)S(=O)(=O)c2ccccc21	/	/	106.0
CC(=O)Nc1ccc(C(=O)O)cc1	-36.0	-3.2	94.0
COC(=O)c1cnc(N2CCCN(C(=O)c3cc(C(C)(C)C)nn3C)CC2)nc1C(F)(F)F	-6.2	4.5	105.0
COc1ccccc1C1CC(=O)N2CN(C3CCCCC3)CSC2=C1C#N (configuration not stated)	38.3	-18.2	94.0
CC1CC(C)CN(S(=O)(=O)c2ccc(C(=O)OCc3nnc(-c4ccc(Cl)cc4)o3)cc2)C1 (configuration not stated)	-12.8	-18.3	108.0
CNC(=S)N/N=C/c1cccc(Cl)c1	23.8	-6.5	13.0*
Cc1ccccc1C(=O)NCC1CCCN2CCCCC12 (configuration not stated)	-3.2	/	/
CC(C)CS(=O)(=O)C1=NN2C(=N)/C(=C\c3ccco3)C(=O)N=C2S1	16.6	-61.1	97.0
O=C1C=CC(=O)C(Nc2ccccc2)=C1	98.7*	/	100.0
N#C/C(N=Cc1cccs1)=C(\C#N)NCc1c(F)cccc1Cl	-15.2	-7.6	108.0
Cc1ccc(NC(=O)Nc2cn(C)c(=O)c3ccccc23)c(Cl)c1	/	/	80.0*
c1ccc(OCCSC2=NCCN2)cc1	89.0*	-36.9	101.0
N=C(N)c1ccc(C(N)=O)cc1	-11.2	-5.3	108.0
O=c1c(=NO)c(=O)c2ccccc12	15.7	-16.4	32.0*
CCC(C)(C)Nc1ncccc1C(=O)O	3.4	30.6	102.0
Cc1cc(C)c(S(=O)(=O)Nc2cc(Cl)c3oc4c(c3c2)C(=O)CCC4)cc1C	/	/	101.0
CNC(=O)c1sc(CN2C(=O)c3ccccc3S2(=O)=O)nc1C	92.0*	6.4	65.0*
SMILES	MbtI inh	Mtb MenB inh	Polio RdRp inh
NC(=S)NCCc1ccccc1	83.0*	-49.9	86.0*
S=c1nn[nH]n1CCc1ccc(Cl)cc1	24.9	0.8	102.0
O=C(Nc1nc(-c2ccco2)c(-c2ccco2)s1)OCc1ccccc1	29.4	-36.4	137.0
CCCCc1ccc(CC(=O)O)cc1	2.1	-23.2	102.0
CC1=C(C(=O)OC2CCCCCC2)C(c2ccc(Cl)cc2Cl)CC(=O)N1 (configuration not stated)	/	/	106.0
CN(Cc1ccccc1)C(=O)COc1ccc(S(=O)(=O)N2CCCC2)cc1	-3.3	40.5*	100.0
O=C(CSc1nc2ccccc2c(=O)[nH]1)c1ccccc1	43.0	/	/
COc1ccc(NC(=O)c2cc(=O)[nH]c3ccccc23)cc1	-8.7	-28.9	104.0
CC1(C)CC(=O)C(C2(O)C(=O)c3ccccc3C2=O)C(=O)C1	-11.8	/	/
O=c1ccn2c(SCc3ccccc3)nnc2[nH]1	5.2	-7.9	104.0
NC(=O)Cn1cnc2sc3c(c2c1=O)CCC3	/	-24.3	90.0*
O=C(c1cnoc1)c1cc(Cl)cc(Cl)c1O	-29.4	/	101.0
O=C(O)/C=C/C(=O)c1ccccc1	-7.9	-40.3	98.0
CCc1c(CN2CCN(c3cccc(C)c3C)CC2)csc1C	/	/	56.0*
NCC1Cc2ccccc2O1 (configuration not stated)	-6.2	-25.6	101.0
COc1ccc(C(=O)CSc2nnc(CCC(=O)O)c(=O)[nH]2)cc1OC	7.0	-11.5	99.0
Cc1ccc(S(=O)(=O)/N=C(/Nc2nc(C)cc(C)n2)N2CCc3ccccc32)cc1	8.1	-0.2	103.0
CC1CN(C(=S)NCCc2ccccc2)CC(C)O1 (configuration not stated)	9.1	7.1	98.0
C=CCn1c(C2COc3ccccc3O2)n[nH]c1=S (configuration not stated)	97.8*	-22.4	100.0
Cc1ccc2ncc(-c3ccc4c(N)c(C)ccc4n3)cc2c1	/	-34.7	17.0*
